molecular target: KRT85; test: pooled miR-30 sensor sort-seq; sequence = guide strand; conditions: shRNA
Further: reference of the scale not given here.

Sequence	sensor-assay potency score (higher = more potent)
TTCACTGAATAGCAAGACCTGT	-0.614
TTCTGGTAGAACTGCCACTTGG	-1.54
AACATCGTCATACTGAGCCTTG	-0.503
TATTTTGGAGCTAAGTAGGAGT	-0.047
TTCTTTAGAACGACAAACTCAT	0.238
TTGAAACACAGATCGAGACAAC	-0.784
TTTATTGAAACACAGATCGAGA	-0.788
TAGAACGACAAACTCATTCTCT	0.106
TCCCTCTGTAGGAACATCCAGA	-1.53
ATCTTGACTATGACCGAGGTGT	-0.378
TTGACTATGACCGAGGTGTCTG	-0.0564
TTGCTCTCGCAGCAGCGCTGGT	-1.3

molecular target: KRT86; test: as above; conditions: shRNA

Sequence	sensor-assay potency score (higher = more potent)
TAGTAGTGCCCACCACCACGTT	-1.34
TTTATTGGAAACACAGAGTGAA	0.556
TTGATCTCGGCAATGATGCAGT	-0.0305
TTAGTTTTTCAGAAGCTCTTGA	0.521
AATGTCATCGTACTGTGCCTTG	-0.754
TTGCTGTTGCTGGGGACGCTAC	-1.52
TGACAATGTCATCGTACTGTGC	-0.56
TTATTGGAAACACAGAGTGAAA	-1.53
ACGGGTGACAATGTCATCGTAC	-0.601
TCGTACTGTGCCTTGATCTCGG	0.0587

— the OligoGym collection
